HT1080 IDH1KD tx: kills HT-1080 cells with IDH1 knockdown. HT-1080 IDH1 knockdown viability, ATP luminescence, 48 h. Potency, µM (doses to about 46.1 µM), for the others: at the highest dose activity, negative = toxicity, hits mostly cytotoxic. 360,000 tested, 2% active. AID 686971;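 note: potency is the fitted concentration of half-maximal effect; 0% = DMSO wells and -100% = cell-free medium wells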
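In this qHTS, HT-1080 cells depleted of IDH1 are exposed for 48 h at 37 °C to compound titrations. Toxicity is scored from CellTiter-Glo luminescence, with DMSO as full viability and medium alone as none.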
TDP1 cell noCPT: qHTS for Inhibitors of human tyrosyl-DNA phosphodiesterase 1 (TDP1): qHTS in cells in absence of CPT | DT40 Tdp1-/- hTDP1 cells, no CPT, ATP luminescence, 48 h | Potency, µM (titrated, usually from 46.2 µM), inactives show at the highest dose activity change, negative = growth inhibition, actives largely listed as inhibitors | 420,000 tested, 15% active | AID 686978, 2013; note: potency is the fitted concentration of half-maximal effect; nearly all actives have a fitted effect of over 55% in size
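Growth of hTDP1-complemented DT40 Tdp1-knockout cells is measured by ATP luminescence after at least 48 hr compound exposure at 37 °C, with DMSO substituting for the 20 nM CPT used in the parallel screen.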
TDP1 cell CPT: growth inhibition of DT40 Tdp1-/-;hTDP1 cells with camptothecin (screen for TDP1 inhibitors); chicken DT40 Tdp1-/-;hTDP1 cells + 20 nM CPT, ATP luminescence, 48 h; Potency, µM (top dose mostly 46.2 µM), for inactives: at the highest dose activity change, negative = growth inhibition, actives largely listed as inhibitors; 420,000 tested, 12% active; note: potency is the fitted concentration of half-maximal effect; nearly all actives have a fitted effect of over 55% in size
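Cell growth measured by CellTiter-Glo luminescence after a minimum 48 h, 37 C compound exposure with 20 nM CPT in Tdp1-knockout DT40 cells stably expressing hTDP1, seeded 400/well; qHTS titration format.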
HT1080NT lethal: kills 2HG-producing HT-1080-NT fibrosarcoma cells; HT-1080-NT fibrosarcoma viability, CellTiter-Glo ATP luminescence, 48 h; Potency, µM (doses to about 46.1 µM), without a hit: at the top dose activity, negative = less viability, actives largely listed as cytotoxic; 360,000 tested, 1.6% active;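 note: NT is the 2HG producing partner of a matched IDH1 knockdown line; potency is the fitted concentration of half-maximal effect; 0% = DMSO-treated cells and -100% = media-only wells without cells; nearly all actives have a fitted effect of over 55% in size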
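Luminescent CellTiter-Glo readout after 48 hours of compound exposure at 37 degrees C defined viability of HT-1080-NT cells. Activity was normalized to DMSO wells and cell-free media wells; concentration-response curves were fitted and assigned curve classes.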
IL-1B inflam inh: inflammasome signaling inhibition, IL-1 beta readout; THP-1 LPS/ATP IL-1B secretion, AlphaLISA, 16 h; stronger effect = lower value; activity change, % at 57.5 µM; 360,000 tested, 4.7% active; in the data active = activity change below about -50%; inconclusive = mostly about -30% to -49%
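Secreted IL-1B measured by AlphaLISA bead assay after 16 h compound exposure of THP-1 cells; compounds (final up to 57.5 uM) added 1 h before LPS (250 ng/mL) and ATP (1.25 mM) stimulation; lower signal means less secretion.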
* hit, by the source's call; ? = inconclusive; . = not tested or not shown. In the library only some 19% were active in any assay of this set; here they are far more common. Unless noted, calls come from the whole dose curve; as a rule, active = well fitted curve in the direction sought with a large enough effect; inconclusive = small, poorly fitted or top-dose-only effect, or another doubt; inactive = no such curve, though single readings can be large; an effect the other way counts as inactive or inconclusive. Unless noted, % is set by controls: 0 for no effect and ±100 for the full control effect.

SMILES	HT1080 IDH1KD tx	TDP1 cell noCPT	TDP1 cell CPT	HT1080NT lethal	IL-1B inflam inh
CN1c2ccsc2/C(=N/Nc2ccc(F)cc2)CS1(=O)=O	?	2.59µM*	2.06µM*	-24.9%	22.9
Clc1ccccc1CNc1nc2ccccc2c2nc(-c3cccnc3)nn12	.	-4.3%	-19.9%	.	.
O=C(NCC(c1ccco1)N1CCN(c2ccccc2F)CC1)c1ccc2c(c1)OCO2 (centres undefined)	?	18.4µM*	?	-18.9%	1.1
O=C(NC(=S)NCCc1ccccc1)c1cccc(Cl)c1	0.2%	-27.2%	-12.6%	-3.2%	-25.7
CC1(/[N+]([O-])=C/c2ccccc2F)CCCCC1=O (centres undefined)	5.9%	10.8%	1.9%	9.3%	5.4
Cn1c(=N)n(CC(=O)c2ccccc2)c2ccccc21	-17.3%	18.4µM*	?	-5.8%	-4.4
COc1cc(OC)cc(C(=O)OCC(=O)NC2CCCCCCC2)c1	-2.1%	?	-26.1%	-0.6%	18.1
Cc1ccc(S(=O)(=O)N2CCOCC2)cc1C(=O)Nc1ccc(N2CCCCCC2)cc1	?	4.61µM*	4.61µM*	-14.1%	-52.9*
CCOc1cc(/C=N/Nc2nc(Nc3ccccc3)nc(N3CCCCC3)n2)ccc1OCC(=O)O	0.8%	-22.7%	-11.8%	-6.0%	2.6
CCC(=O)N1CCCC(C)(C(=O)NS(=O)(=O)c2cccs2)C1 (centres undefined)	0.3%	10.2%	18.2%	1.9%	-3.0
Cc1ccc(-n2c(O)c(C=NC3CCS(=O)(=O)C3)c3ccccc3c2=O)cc1C (centres undefined)	-20.2%	18.4µM*	10.3µM*	-18.6%	?
O=C(NCCc1ccccc1C(F)(F)F)C1CCC(=O)N(C2CC2)C1 (centres undefined)	14.7%	-13.4%	-5.2%	-3.9%	11.6
COc1cc(OC)c(OC)cc1CN(C)CC1CCCN(CCc2ccccc2F)C1 (centres undefined)	?	?	14.6µM*	-25.5%	?
O=S(=O)(NCC(Nc1ccc(Cl)cc1)c1ccccc1)c1ccccc1 (centres undefined)	?	16.4µM*	?	?	-92.0*
CCOC(=O)c1[nH]c2c(c1-c1ccccc1)C(=O)CC(c1ccccc1)C2 (centres undefined)	-12.8%	?	-26.5%	1.3%	12.6
COc1ccc(C(CCNC(C)c2ccccc2)C(C)C)cc1 (centres undefined)	?	16.4µM*	?	?	.
Nc1nc2ccccc2n1/N=C/c1cccnc1	9.3%	-14.6%	-5.1%	3.7%	27.8
CCc1nc(SCc2ccc(Br)cc2)n[nH]1	-8.6%	-0.1%	5.0%	-3.2%	-0.3
C/C(=N\NC(=O)c1ccccc1OCc1ccc(F)cc1)c1ccccn1	?	5.17µM*	4.61µM*	?	51.9
COc1ccc(/C=N/Nc2nc(C)cc(-c3ccccc3)n2)cc1OC	-24.4%	?	-123.8%	-27.5%	?
O=C(C[C@@H]1C=C[C@H](NC(=O)Cc2ccccn2)[C@@H](CO)O1)NCCc1ccccc1	18.0%	0.7%	18.7%	20.0%	-97.9*
CC(C)CNC(=S)NNC(=O)c1csc2ccccc12	-21.4%	-10.9%	-0.6%	?	-25.7
COC(=O)c1ccc(NC(=O)CSc2nccn2CCc2ccccc2)cc1	7.0%	18.4µM*	?	2.6%	2.6
COCc1cc(C)nc2sc(C(=O)NN)c(-n3cccc3)c12	-9.9%	-29.4%	-5.4%	-1.9%	39.3
Cc1cc2nc(-c3ccco3)c(Cc3ccccc3C(F)(F)F)n2c(C)c1Br	1.8%	?	?	4.5%	0.0
O=C(NC1=NCCS1)c1ccc(Cl)c(S(=O)(=O)N2CCc3ccccc32)c1	0.6%	?	?	10.3%	0.0
Cc1ccc(NC(=S)NC(=O)C2CCCC2)c(Br)c1	1.7%	?	-25.0%	-14.6%	23.4
C#CCn1c(=NC(=O)c2cc(Cl)sc2Cl)sc2cc(S(N)(=O)=O)ccc21	-15.1%	-15.9%	-20.5%	-8.3%	-1.6
